From the supplement of paper PMC3545927
This is one part of the list. No count for the full screen is at hand.

B1: FS-1475 (peptide)
chain: CAQLLRRRRAAGNASASA
B2: FS-582 (peptide)
chain: CACLSRRRRAAGNASASA
B3: HC1138 (peptide)
chain: CAQLLRRLHQAGNASASA
B4: FS-1613 (peptide)
chain: CASLLRERRAAGNASASA
B5: FS-326 (peptide)
chain: CAFLSRRRRAAGNASASA
B6: FS-798 (peptide)
chain: CAHRSVRRRAAGNASASA
B7: HC2214 (peptide)
chain: CAEVVTSKWVAGNASASA
B8: HC280 (peptide)
chain: CAWVAMTPTVAGNASASA
B9: HC50 (peptide)
chain: CATTPRSGSWAGNASASA
B10: HC612 (peptide)
chain: CAQASLLKVPAGNASASA
B11: HC673 (peptide)
chain: CALLAPITAYAGNASASA
B12: FS-1406 (peptide)
chain: CARSERNRRGAGNASASA
B13: FS-538 (peptide)
chain: CAHPQRKRRGAGNASASA
B14: FS-1076 (peptide)
chain: CARVQRLRRGAGNASASA
B15: FS-2237 (peptide)
chain: CARSERSVILAGNASASA
B16: FS-931 (peptide)
chain: CAGYFRIRRGAGNASASA
B17: FS-1122 (peptide)
chain: CAEVARLRRGAGNASASA
B18: HC1399 (peptide)
chain: CALQVLDSHYAGNASASA
B19: HC1416 (peptide)
chain: CALTPPHSAKAGNASASA
B20: HC2539 (peptide)
chain: CASTPCSPHLAGNASASA
B21: HC741 (peptide)
chain: CALKGSSGGPAGNASASA
B22: HC863 (peptide)
chain: CAAKLVALGIAGNASASA
B23: FS-1454 (peptide)
chain: CAFPMRGRRGAGNASASA
B24: FS-541 (peptide)
chain: CAIKSRFGRGAGNASASA
B25: FS-1534 (peptide)
chain: CAICSRAARGAGNASASA
B26: FS-1523 (peptide)
chain: CAFSSRWGRGAGNASASA
B27: FS-595 (peptide)
chain: CAHLVPVLRGAGNASASA
B28: FS-634 (peptide)
chain: CAYLNRKRRGAGNASASA
B29: FS-3215 (peptide)
chain: CAVFKRDAHGAGNASASA
B30: HC904 (peptide)
chain: CARRGRTGRGAGNASASA
B31: FS-390 (peptide)
chain: CAYLHRVGRGAGNASASA
B32: FS-1578 (peptide)
chain: CAVFQRKRRGAGNASASA
B33: HC824 (peptide)
chain: CALGIGTVLDAGNASASA
B34: HC2067 (peptide)
chain: CAVVCCSMFYAGNASASA
B35: FS-37 (peptide)
chain: CAISYRFPRGAGNASASA
B36: FS-671 (peptide)
chain: CAKKERRPRGAGNASASA
B37: FS-960 (peptide)
chain: CARYFRKRRGAGNASASA
B38: HC447 (peptide)
chain: CAGAGNNTLHAGNASASA
B39: HC456 (peptide)
chain: CADATYSRCGAGNASASA
B40: HC2314 (peptide)
chain: CAKVPCHRPSAGNASASA
B41: FS-113 (peptide)
chain: CAAENRALRLAGNASASA
B42: FS-819 (peptide)
chain: CALGSRYKKAAGNASASA
B43: FS-50 (peptide)
chain: CALGRRTKRAAGNASASA
B44: FS-2802 (peptide)
chain: CARRVRCSGAAGNASASA
B45: FS-1405 (peptide)
chain: CARRSRCIRAAGNASASA
B46: FS-496 (peptide)
chain: CARRSRLKRAAGNASASA
B47: FS-1442 (peptide)
chain: CAAEIRLKRAAGNASASA
B48: HC1023 (peptide)
chain: CAAEQFKQKAAGNASASA
B49: HC1575 (peptide)
chain: CALGNIIMFAAGNASASA

Biological target: furin, P09958
Sequence (P09958 whole entry): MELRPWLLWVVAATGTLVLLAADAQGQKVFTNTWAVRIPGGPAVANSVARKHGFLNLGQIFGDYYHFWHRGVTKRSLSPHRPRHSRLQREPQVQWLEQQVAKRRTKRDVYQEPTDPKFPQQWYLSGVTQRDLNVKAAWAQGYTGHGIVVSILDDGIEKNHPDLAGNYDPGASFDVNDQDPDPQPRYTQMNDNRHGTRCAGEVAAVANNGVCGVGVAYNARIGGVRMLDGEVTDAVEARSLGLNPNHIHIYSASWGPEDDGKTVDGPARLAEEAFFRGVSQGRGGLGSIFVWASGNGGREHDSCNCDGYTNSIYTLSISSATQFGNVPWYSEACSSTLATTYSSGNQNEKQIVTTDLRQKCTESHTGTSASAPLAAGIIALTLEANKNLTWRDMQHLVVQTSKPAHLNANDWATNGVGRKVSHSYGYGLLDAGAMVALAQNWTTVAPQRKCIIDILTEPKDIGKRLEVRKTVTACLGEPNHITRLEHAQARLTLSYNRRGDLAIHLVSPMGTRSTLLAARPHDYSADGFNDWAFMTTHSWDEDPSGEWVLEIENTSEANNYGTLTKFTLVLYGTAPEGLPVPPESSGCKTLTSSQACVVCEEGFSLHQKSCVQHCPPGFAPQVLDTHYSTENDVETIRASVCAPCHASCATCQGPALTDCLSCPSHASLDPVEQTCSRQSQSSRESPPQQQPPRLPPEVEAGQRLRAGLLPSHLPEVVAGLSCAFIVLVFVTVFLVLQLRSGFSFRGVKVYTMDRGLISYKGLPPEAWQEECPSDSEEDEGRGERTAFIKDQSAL
Assay: furin cleavage Z-score vs untreated control; higher = more cleavage, active = 3.5 or more, inactive = 1 or less, 8 variable residues between constant flanks
Summary of the method: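 Purified furin cleaved 8-mer peptides that were fused to a cDNA oligonucleotide and held on magnetic beads by their N-terminus. Each 0.01 ml reaction used a 1:10 enzyme:substrate ratio in 50 mM HEPES pH 7.5 with CaCl2 and NaCl and ran 7.5, 15 or 30 min. Released DNA was adapter-tagged by PCR and sequenced, and read counts gave abundance. The cleavage Z-score came from log counts against furin-free reactions, lowess-adjusted and scaled by median absolute deviation.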

Sequence	furin cleavage Z-score (7.5 min)	furin cleavage Z-score (15 min)	furin cleavage Z-score (30 min)
B1	5.21 (active)	3.72 (active)	3.69 (active)
B2	9.75 (active)	10.1 (active)	8.23 (active)
B3	-0.809 (inactive)	0.744 (inactive)	0.327 (inactive)
B4	-0.33 (inactive)	1.11	0.57 (inactive)
B5	8.63 (active)	7.91 (active)	6.71 (active)
B6	4.59 (active)	5.95 (active)	5.68 (active)
B7	-0.244 (inactive)	-0.0853 (inactive)	-0.758 (inactive)
B8	-0.409 (inactive)	1.35	0.148 (inactive)
B9	0.195 (inactive)	-0.703 (inactive)	-1.47 (inactive)
B10	-0.764 (inactive)	-0.112 (inactive)	0.0537 (inactive)
B11	-3.12 (inactive)	-1.42 (inactive)	-1.58 (inactive)
B12	12.7 (active)	13.3 (active)	9.9 (active)
B13	8.91 (active)	10.4 (active)	7.34 (active)
B14	6.03 (active)	4.67 (active)	4.95 (active)
B15	-0.162 (inactive)	0.495 (inactive)	-1.51 (inactive)
B16	7.65 (active)	7.42 (active)	7.31 (active)
B17	0.497 (inactive)	0.166 (inactive)	1.11
B18	0.634 (inactive)	0.79 (inactive)	-1.28 (inactive)
B19	0.524 (inactive)	0.481 (inactive)	-0.0828 (inactive)
B20	2.23	-1.13 (inactive)	0.314 (inactive)
B21	-0.0654 (inactive)	-1.8 (inactive)	-2.14 (inactive)
B22	0.999 (inactive)	-2.69 (inactive)	0.907 (inactive)
B23	-0.221 (inactive)	-0.337 (inactive)	0.17 (inactive)
B24	4.29 (active)	4.38 (active)	4.05 (active)
B25	-0.759 (inactive)	0.0398 (inactive)	-0.381 (inactive)

Sequence	furin cleavage Z-score (7.5 min)	furin cleavage Z-score (15 min)	furin cleavage Z-score (30 min)
B26	-2.35 (inactive)	0.914 (inactive)	-0.211 (inactive)
B27	0.989 (inactive)	-0.535 (inactive)	-1.61 (inactive)
B28	9.69 (active)	11.9 (active)	7.89 (active)
B29	-0.773 (inactive)	-0.315 (inactive)	1.52
B30	-0.725 (inactive)	-0.224 (inactive)	-0.511 (inactive)
B31	3.96 (active)	5.69 (active)	4.8 (active)
B32	12.4 (active)	12.7 (active)	9.42 (active)
B33	-0.583 (inactive)	0.0553 (inactive)	-0.254 (inactive)
B34	-1.42 (inactive)	0.168 (inactive)	-1.67 (inactive)
B35	4.87 (active)	7.38 (active)	6.94 (active)
B36	1.59	2.08	0.765 (inactive)
B37	10.2 (active)	11.6 (active)	9.02 (active)
B38	-0.871 (inactive)	0.802 (inactive)	-0.559 (inactive)
B39	0.156 (inactive)	1.42	0.00204 (inactive)
B40	1.64	0.0197 (inactive)	0.762 (inactive)
B41	0.559 (inactive)	-1.89 (inactive)	1.32
B42	-0.0568 (inactive)	-0.0472 (inactive)	-0.113 (inactive)
B43	9.24 (active)	10.5 (active)	6.44 (active)
B44	-0.409 (inactive)	0.495 (inactive)	0.927 (inactive)
B45	9.51 (active)	10.1 (active)	8.44 (active)
B46	11.4 (active)	11.7 (active)	8.87 (active)
B47	9.68 (active)	9.78 (active)	8.4 (active)
B48	0.841 (inactive)	0.435 (inactive)	-1.43 (inactive)
B49	-0.725 (inactive)	-1.13 (inactive)	-0.0117 (inactive)
